# ± gives the standard deviation of the averaged measurements.
# Tests used:
# Assay in all cases: cell viability (% of vehicle); higher = less cytotoxic
# HCI01 [1] = cells of a triple-negative basal-like breast cancer xenograft; settings: 1 µM; 72 h
# UCD52 [2] = cells of a triple-negative basal-like breast cancer xenograft; settings: 1 µM; 72 h
# WHIM2 [3] = cells of a triple-negative basal-like breast cancer xenograft; settings: 1 µM; 72 h
# WHIM30 [4] = cells of a triple-negative basal-like breast cancer xenograft; settings: 1 µM; 72 h
# HCI01 [5] = settings: 10 µM; 72 h
# HCI03 = cells of an ER-positive luminal breast cancer xenograft; settings: 10 µM; 72 h
# HCI09 = cells of a triple-negative luminal androgen receptor type breast cancer xenograft; settings: 10 µM; 72 h
# HCI11 = cells of an ER-positive luminal breast cancer xenograft; settings: 10 µM; 72 h
# HCI13 = cells of an ER-positive luminal breast cancer xenograft; settings: 10 µM; 72 h
# HCI16 = cells of a triple-negative basal-like breast cancer xenograft; settings: 10 µM; 72 h
# UCD52 [6] = settings: 10 µM; 72 h
# WHIM2 [7] = settings: 10 µM; 72 h
# WHIM30 [8] = settings: 10 µM; 72 h
Structure (SMILES),cell viability (HCI01 [1]),cell viability (UCD52 [2]),cell viability (WHIM2 [3]),cell viability (WHIM30 [4]),cell viability (HCI01 [5]),cell viability (HCI03),cell viability (HCI09),cell viability (HCI11),cell viability (HCI13),cell viability (HCI16),cell viability (UCD52 [6]),cell viability (WHIM2 [7]),cell viability (WHIM30 [8])
COc1cc2nccc(Oc3ccc(NC(=O)C4(C(=O)Nc5ccc(F)cc5)CC4)cc3)c2cc1OC.O=C(O)CC(O)C(=O)O [Cabozantinib malate (XL184)],92.9,93.9,90.8,84.4,88.7 ± 13,45.4,58.2 ± 4.8,44,85.1 ± 15,63.4,34.5 ± 3.2,105 ± 6.6,56 ± 1.8
COc1cc2c(Nc3ccc(Br)cc3F)ncnc2cc1OCC1CCN(C)CC1 [Vandetanib (ZD6474)],70,46.5,37.5,64.8,59.1 ± 20,32.2,30.7 ± 21,52.9,73.4 ± 36,56.4,25.2 ± 4.2,54.4 ± 11,25.7 ± 1.9
Clc1ccc(CSC(Cn2ccnc2)c2ccc(Cl)cc2Cl)cc1.O=[N+]([O-])O (stereo not drawn) [Sulconazole Nitrate],95.2,96.5,108,92.9,28.4 ± 6.5,77.3,24.5 ± 2.6,78.3,40.1 ± 3,74.1,35.2 ± 2.8,34.9 ± 8.5,119 ± 0.69
CC(C)(C)c1ccc(C(O)CCCN2CCC(C(O)(c3ccccc3)c3ccccc3)CC2)cc1 (stereo not drawn) [Terfenadine],89,79.9,81.1,73.1,34.4 ± 5.2,38.1,30.4 ± 2.9,55.3,48.3 ± 4.8,45.8,35.1 ± 4,42 ± 2.8,29.6 ± 3.5
CC(C)C[C@H](NC(=O)[C@H](Cc1ccccc1)NC(=O)c1cnccn1)B(O)O [Bortezomib],32.8,21.6,24.9,24,,,,,,,,,
C=C1C(=CC=C2CCCC3(C)C2CCC3C(C)CCCC(C)(C)O)CC(O)CC1O (stereo not drawn) [Calcitriol],70.8,50.1,46.8,92.9,27.6 ± 12,119,27 ± 5.2,73.4,66.4 ± 6.8,107,55.7 ± 0.62,39.3 ± 9.2,137 ± 14
O=C(C=Cn1cnc(-c2cc(C(F)(F)F)cc(C(F)(F)F)c2)n1)NNc1cnccn1,67.4,59.5,66.1,41.8,41.9 ± 24,41,31.5 ± 14,92.7,35.4 ± 2.5,73.2,80.1 ± 1.8,70.94 ± 0.096,46.7 ± 0.48
C=C1C(=CC=C2CCCC3(C)C2CCC3C(C)C=CC(C)C(C)C)CC(O)CC1O (stereo not drawn) [Doxercalciferol],75.3,63.6,61.8,93.1,39.4 ± 14,137,26.4 ± 8.6,75.3,52.8 ± 3,106,54.8 ± 6.5,50.8 ± 12,180 ± 17
CCc1c(Cl)c(O)c(Cl)c(O)c1C(=O)OC1C(C)OC(OCC2=CC=CCC(O)C(C)=CC(CC)C(OC3OC(C)(C)C(OC(=O)C(C)C)C(O)C3O)C(C)=CC(C)=CCC(C(C)O)OC2=O)C(OC)C1O (stereo not drawn) [Fidaxomicin],99.3,110,122,102,39.9 ± 12,65.5,28.6 ± 7.5,72.7,46.3 ± 0.086,56.3,44.6 ± 6.6,40.7 ± 8.9,29.3 ± 0.66
CC(CCC(=O)O)C1CCC2C3CCC4CC(O)CCC4(C)C3CCC12C (stereo not drawn) [Lithocholic Acid],89.2,96.6,92.9,91.5,65.5 ± 50,132,95.1 ± 24,103,84.8 ± 7,91.3,86.8 ± 6.5,37.8 ± 10,90.1 ± 6.3
Nc1c(CC(=O)[O-])cccc1C(=O)c1ccccc1.O.[Na+] [Amfenac Sodium Monohydrate],97.6,93,115,99.5,56.6 ± 53,102,92.4 ± 14,92.6,114 ± 16,104,62.1 ± 8.9,82.7 ± 3.5,90.11 ± 0.73
CCOC(=O)C1=C(COCCN)NC(C)=C(C(=O)OC)C1c1ccccc1Cl (stereo not drawn) [Amlodipine],103,93.7,101,90.2,70.6 ± 31,86.4,50.5 ± 42,100,32.2 ± 4.1,69.9,27.6 ± 4,31.9 ± 10,73.4 ± 12
Cl.Clc1ccccc1CN1CCc2sccc2C1 [Ticlopidine HCl],99.4,97.4,99.6,91.9,56.5 ± 32,108,82 ± 2.9,91.6,108 ± 34,97.2,62.5 ± 2.4,82.5 ± 24,89.7 ± 5.6
Cc1ccc(NC(=O)c2ccc(CN3CCN(C)CC3)cc2)cc1Nc1nc(-c2cccnc2)cs1 [Masitinib (AB1010)],113,85.9,114,84.6,53.6 ± 6.1,68.7,20 ± 2.6,37.8,55.8 ± 12,93.6,49.9 ± 13,46.2 ± 8,146 ± 61

# — the supplement of paper PMC6992640
